According to PubChem BioAssay AID687001 (Broad Institute, 2013):
Measured potencies and affinities stand elsewhere. The source made the active and inactive calls.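 Rule for the calls: active = signal-lowering compounds whose fitted half-maximal concentration is at or below twice the top tested dose in every run; inconclusive = runs disagree, flat 30 to 70% inhibition, or poor curve fit; inactive = the rest.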

These compounds were tested against Protein S100-A4 (Homo sapiens) (UniProt P26447) (assay: human S100A4 peptide interaction inhibition curves – biochemical, fluorescence polarization, cherry-picked hits, dose response (AID 687001;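 note: 0% = DMSO neutral control wells and -100% = TFP positive control wells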)). Conditions: FP, S100A4/TAMRA-myosin IIA peptide binding; series mostly up to 11 µM.
Protein S100-A4 (Homo sapiens), sequence (P26447 whole entry, looked up): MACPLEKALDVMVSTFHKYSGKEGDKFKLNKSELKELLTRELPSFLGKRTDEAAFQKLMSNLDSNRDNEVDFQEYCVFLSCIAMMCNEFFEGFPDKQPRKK
In the case of `COc1ccc2c(CN3CCCC3)cc(=O)oc2c1`, the outcome is reported as “inactive”. `CC1CCN(C(=O)CSc2n[nH]c(-c3cccs3)n2)CC1` was tested, and the outcome was “inactive”. `COc1cc(NS(=O)(=O)c2ccc(NC(=O)c3ccc([N+](=O)[O-])cc3)cc2)ncn1` was tested, and the outcome was “inactive”. `Cc1ccc(NC(=S)N(C)C)cc1C` was tested, and the outcome was “inactive”. `COC(=O)[C@@H]1[C@@H](CO)[C@@H]2Cn3c(cccc3=O)[C@@H]2N1CC1CCOCC1` was tested, and the outcome was “inactive”. With `O=C(CN1C(=O)/C(=C/c2ccccc2Cl)SC1=S)NC1C=CS(=O)(=O)C1` (centres undefined) the outcome was “inactive”. For `O=C(O)CSc1c2c(nc3cc(C(=O)Nc4cccc(C(F)(F)F)c4)ccc13)CCCC2`, the outcome was “inactive”. `CN(C)C(=O)C[C@@H]1C=C[C@H](NC(=O)Nc2cccc(F)c2)[C@@H](CO)O1` was tested, and the outcome was “inactive”. `O=C(C[C@H]1CC[C@H](NC(=O)Nc2ccccc2F)[C@@H](CO)O1)NCc1ccc(-c2ccccc2)cc1` was tested, and the outcome was “inactive”. `COc1ccc(/C=C2/CCCc3ccccc3C2=O)cc1` was tested, and the outcome was “inactive”. With `CCN(CC)C(=O)Oc1ccc2c(c1)O/C(=C\c1ccco1)C2=O` the outcome was “inactive”. With `COCCNC(=O)C1CCCN(Cc2ccc(C(C)C)cc2)CC1` (centres undefined) the outcome was “inactive”. For `CO[C@H]1CC[C@H]2CCOc3c(C#N)cccc3C(=O)N(C)C[C@H](c3ccccc3)CC(=O)N(C)C[C@H]1O2`, the outcome was “inactive”. For `Nc1cnccc1C(=O)O`, the outcome was “inactive”. `Cc1cc2ccccc2n1CCNC(=O)Cc1cccc2ccccc12` was tested, and the outcome was “inactive”. With `O=C(C[C@@H]1CC[C@@H]2[C@H](COC[C@H](O)CN2C(=O)c2cccnc2)O1)NCc1ccc(Cl)cc1` the outcome was “inactive”. For `O=C(c1ccc2c(c1)OCO2)N1CC(=O)N2[C@@H](CO)[C@H](c3ccc(C#Cc4ccccc4)cc3)[C@@H]2C1`, the outcome was “inactive”. For `CCN(CC(=O)Nc1c(F)cccc1F)C(=O)CNC(=O)c1cccs1`, the outcome was “inactive”. With `CC(NC(=O)COC(=O)c1cc([N+](=O)[O-])ccc1N1CCOCC1)c1ccc(F)cc1` (centres undefined) the outcome was “inactive”. With `COC(=O)c1sccc1NC(=O)Nc1ccc(C)c(C)c1` the outcome was “inactive”. For `O=C(c1cnccn1)N1CC(=O)N2[C@H](CO)[C@@H](c3ccc(-c4ccc(F)cc4)cc3)[C@H]2C1`, the outcome was “inactive”. With `Cc1ccc(S(=O)(=O)Nc2ccc3c(c2)C(=O)N([C@@H](C)CO)C[C@@H](C)[C@@H](CN(C)CC2CC2)OCCCC[C@@H](C)O3)cc1` the outcome was “inactive”. With `O=C1CC(C(=O)N2CCN(c3ccccn3)CC2)CN1Cc1ccccc1Cl` (centres undefined) the outcome was “inactive”. For `O=C(c1cnn(C(=O)c2ccco2)c1)c1cc(Cl)cc(Cl)c1O`, the outcome was “inactive”. With `C[C@H]1CCCCO[C@H](CN(C)S(=O)(=O)c2ccc(F)cc2)[C@@H](C)CN([C@@H](C)CO)C(=O)c2cc(NS(=O)(=O)c3ccccc3)ccc2O1` the outcome was “inactive”. With `COCCN(C(=O)CSc1nc2ccc(OC)cc2[nH]1)c1c(N)n(Cc2ccccc2)c(=O)[nH]c1=O` the outcome was “inactive”. `CN1c2ccc(-c3cccc(F)c3)cc2[C@H]2[C@H](CCN2C(=O)c2ccccc2F)[C@H]1CO` was tested, and the outcome was “inactive”. For `NS(=O)(=O)c1ccc(NCc2cnc3ccccc3c2)cc1`, the outcome was “inactive”. `N#Cc1ccc(-c2ccc([C@@H]3[C@@H](CO)N4C(=O)CN(C(=O)C5CC5)C[C@H]34)cc2)cc1` was tested, and the outcome was “inactive”. For `Cc1ccc2c(nc3s/c(=C\c4ccc(-c5ccccc5C(=O)O)o4)c(=O)n32)c1C`, the outcome was “inactive”. For `CC(OC(=O)C1CC(=O)N(Cc2ccco2)C1)C(=O)Nc1ccc(F)cc1Cl` (centres undefined), the outcome was “inactive”. With `COC(=O)c1c(NC(=O)CCN2CCOCC2)sc2c1CCCC2` the outcome was “inactive”. For `CCN(CC)C(=O)Cn1ccc(NC(C)=O)nc1=O`, the outcome was “inactive”. `Cc1ccc(/C=C2/SC(=O)N(CC(=O)N3CCOCC3)C2=O)s1` was tested, and the activity change, negative = inhibition was 7.53% [at 2.6 µM] (inactive). `O=C(COC(=O)C12CC3CC(CC(Br)(C3)C1)C2)Nc1c(F)cccc1F` was tested, and the outcome was “inactive”. `CCCNC(=O)N1CC[C@@H]2[C@@H](CO)N(C)c3ccc(-c4ccc(F)cc4)cc3[C@@H]21` was tested, and the outcome was “inactive”. For `O=C(CSc1ccc([N+](=O)[O-])cn1)Nc1ccc2c(c1)OCO2`, the outcome was “inactive”. In the case of `C=CCn1c(C)nnc1SCC(=O)Nc1ccccc1C(=O)NC1CC1`, the outcome is reported as “inactive”. `CC(=O)N1CCCCN2[C@H](CO)[C@H](c3ccc(C#Cc4ccccc4F)cc3)[C@@H]2C1` was tested, and the outcome was “inactive”.
